We go through 40 molecules from PubChem BioAssay (NCI).

The panel holds about 83,000 compounds, 20% with a hit somewhere; the sample as a whole holds those more often.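 Note: values are percent growth. 100 is the growth of untreated cells, values between 100 and 0 indicate rising inhibition; between -100 and 0 indicates cell death.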 Active and inactive are the calls of the source. The calls were made as follows: active = growth percent below 10; inactive = the rest.

In the experiment the test system is HL-60(TB) leukemia. Briefly: NCI-60 one-dose screen, 48 h (100 = growth as untreated, 0 = no growth, -100 = all killed). Conditions: 10 µM unless noted.
On to `CCOC(=O)c1csc(NC(=O)COc2cccc(/C=C3\CSc4ccccc4C3=O)c2)n1`, for which the growth was -77.5% (active).
For the molecule `ONc1nc(NO)c2[nH]cnc2n1`, the growth was 15.1% (inactive).
As for `O=C(Nc1ccccc1Cl)c1c[nH]c(=O)c(-c2ccc(N3CCCOC4(CC4)C3)cc2)c1`, the figure is 28.3% (inactive); as for `CCOC(=O)c1nc2c3ccccc3ccn2c1C(=O)OC`, 94.9% (inactive).
Under `CC(=O)O[C@@H]1C[C@]2(C)[C@H]3[C@H](O)C[C@@H]4C5=CC(C)(C)CC[C@]5(C)CC[C@@]4(C)[C@]3(C)CC[C@H]2C(C)(C)[C@H]1O` stands 120% (inactive); under `CCOc1ccc(NC(=O)Nc2cc(C(C)C)ccc2C)cc1`, 95.2% (inactive); under `COc1cc(C(=O)Oc2ccccc2OC(=O)c2cc(OC)c(OC)c(OC)c2)cc(OC)c1OC`, 110% (inactive).
Take `COc1ccc(C(=O)c2sc3nc4c(c(C(F)(F)F)c3c2N)CN(C(C)=O)CC4)cc1OC`: the growth was 98.7% (inactive).
Under `Cc1cc(C)nc(SCC(=O)Nc2cccc(N=Cc3ccccc3O)c2)n1` stands 96.6% (inactive).
In the case of `CCn1c2ccc(O)cc2c2c(C)c3c[n+](C)ccc3c(C)c21`, the growth is 95.5% (inactive).
Turning to `CCN(CC)CCCNc1cc(OC)c(OC)c2cccnc12`, the growth was 29.2% (inactive).
For `Cc1nnc(-c2ccc3c(c2)nc(/C=C/c2ccccc2)n3C2CCCCC2)o1`, the growth is 65.3% (inactive).
Under `CC(C)CC(NC(=O)C(CCCN=C(N)N)NC(=O)OCc1ccccc1)C(=O)NC(CNC(=O)/C=C/c1ccccc1)C(C)C` (stereo not given) stands 102% (inactive); under `CCCCCCCCCCCC1N=C(N)N=C(N)N1c1cccc(Br)c1` (stereo not given), -53% (active).
For `COc1cc(NS(=O)(=O)C(C)C)cc(-c2cc(-c3ccc(N4CCNCC4)cc3)cnc2N)c1`, the growth was 78.3% (inactive).
Under `COc1cccc(-c2nc3sccn3c2-c2ccnc(NCCNS(=O)(=O)c3cccc(F)c3)c2)c1` stands -1.8% (active); under `CC(=O)ON=C1C=CC(=C(C#N)c2ccccc2)C=C1`, -10.5% (active).
Take `Cc1ccc(N=Nc2c(N)nc(N)[nH]c2=O)cc1C`: the growth was 97.3% (inactive).
As to `COC1/C=C\OC2(C)Oc3c(C)c(O)c4c(O)c(c(CN(C)CCO)c(O)c4c3C2=O)NC(=O)/C(C)=C\C=C/C(C)C(O)C(C)C(O)C(C)C(OC(C)=O)C1C` (stereo not given), the growth was 114% (inactive).
As to `CCOC(=O)c1c2ncccc2n2c(=O)n(-c3ccc(Cl)cc3)nnc12`, the growth was 80.5% (inactive).
As for `COc1cc(NCCCN(CC(C)C)C2CCCC2)c2ncccc2c1`, the figure is 22.5% (inactive); as for `CCCCCCCCn1ccc2cc(NC(=O)CN3CCN(c4nc(C)cc(N5CCCCC5)n4)CC3)ccc21`, 71% (inactive); as for `OCc1cnc2ccccc2c1NC1CCCCCC1`, 88.5% (inactive).
Consider `Cc1ccc(N(CC(=O)Nc2ccc(S(=O)(=O)N3CCC(N4CCCC4)CC3)cc2)S(=O)(=O)c2ccc(Cl)cc2)cc1`, for which the growth was -51.5% (active).
On to `CCN(CC)C12CCCCC1(C)C(C#N)(C#N)C(C#N)=C(N)O2` (stereo not given), for which the growth is 72.5% (inactive).
With `COc1cc(/C=C/C(=O)Nc2cccnc2Nc2ccc(F)cc2)cc(OC)c1OC`, the growth is 107% (inactive).
For the molecule `NCCNc1nc2ccccc2c2c(=O)c3cc(F)cc(Cl)c3sc12`, the growth was -42.8% (active).
In the case of `Clc1ccc(/C=N/Nc2nc3ccccc3s2)c(Cl)c1`, the growth was 98.5% (inactive).
Regarding `COc1ccc(C2=NN(C(C)=O)C(c3cn(-c4ccccc4)nc3-c3ccc(Cl)cc3)C2)cc1` (stereo not given), the growth was 3.16% (active).
Under `O=C1/C(=N\c2cc(=O)[nH]n2S(=O)(=O)c2ccccc2)Nc2ccccc21` stands 102% (inactive); under `COc1cc(NCCCCN=C(N)NC(N)=NC(C)C)c2ncccc2c1`, 55.9% (inactive).
As for `O=C1c2ccc3c4c(ccc(c24)C(=O)N1CCNCc1ccccc1)C(=O)N(CCNCc1ccccc1)C3=O`, the figure is -34.6% (active); as for `C[C@]12CC[C@@H]3c4ccc(O)c([N+](=O)[O-])c4CC[C@H]3[C@@H]1CC[C@@H]2NS(=O)(=O)c1cccc(Br)c1`, -5.66% (active); as for `O=C1NN(C(=O)c2ccc(O)cc2)C(c2ccccc2)=N/C1=C\c1cn(-c2ccccc2)nc1-c1ccccc1`, 85.7% (inactive).
As for `O=C1/C(=C/c2ccccc2)CCc2nc3ccccc3c(/C=C/c3ccc(Cl)cc3)c21`, the figure is 83.2% (inactive); as for `C=C1C(=O)O[C@H]2[C@H]1CC/C(Cn1cc(CNC(=O)/C=C/c3c[nH]c4ccccc34)nn1)=C\CC[C@@]1(C)O[C@@H]21`, 29.9% (inactive).
`O=C(Oc1ccc(Cl)cc1[N+](=O)[O-])Oc1ccc(Cl)cc1[N+](=O)[O-]`: the growth was 95.7% (inactive).
As for `O=C(/C=C/C12c3ccccc3C(c3ccccc31)C1C(=O)NC(=O)C12)c1cccs1` (stereo not given), the figure is 6.95% (active); as for `COc1cc(-c2csc(NC(=O)Nc3cc(C(F)(F)F)cc(C(F)(F)F)c3)n2)cc(OC)c1OC`, 12% (inactive).
Under `O=S(=O)(Oc1ccc(-c2ccc3sccc3c2)cc1)c1ccccc1` stands 99.6% (inactive).
